{"source": "PubChem BioAssay (NCATS)", "note": "Records with an inconclusive call do not appear. Values without a mark were called inactive. Activity calls are given as the source filed them. The call rests on the fitted dose curve; in most records, active means well fitted inhibition curve with a large enough effect; inconclusive means small, poorly fitted or top-dose-only effect; inactive means flat fitted curve, though single readings scatter. Potency means the concentration at half of the fitted maximal effect."}
{"test_system": "AA1029", "assay": "qHTS profiling for inhibitors of Plasmodium falciparum proliferation (AID 504749); further: nearly all actives have a fitted effect of over 60% in size;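 on activity, negative = inhibition: 0% = DMSO vehicle and full inhibition = artemisinin control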", "conditions": "P. falciparum in erythrocytes, SYBR Green DNA, 72 h; series mostly up to 28.7 µM; activity, negative = inhibition: at the top concentration", "how_it_was_run": "(§1)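 Each compound contacts P. falciparum-infected red blood cells for 72 h at 37 C; lysis buffer (Tris, EDTA, saponin, Triton X, SYBR Green I) is added and fluorescence measured next morning; values normalized to controls.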"}
{"smiles": "CC(=O)N1CCN(c2ccc(OC[C@@H]3CO[C@@](Cn4ccnc4)(c4ccc(Cl)cc4Cl)O3)cc2)CC1", "activity, negative = inhibition": "-6.09%"}
{"smiles": "OC[C@H](S)CS", "Potency": "10 µM (active)"}
{"smiles": "N[C@H](COP(=O)(O)O)C(=O)O", "activity, negative = inhibition": "2.62%"}
{"smiles": "C[N+]1(C)[C@@H]2CC(OC(=O)[C@@H](CO)c3ccccc3)C[C@@H]1[C@H]1O[C@H]12", "note": "(some centres undefined)", "activity, negative = inhibition": "-0.357%"}
{"smiles": "C(=C/c1ccccc1)/CN1CCN(C(c2ccccc2)c2ccccc2)CC1", "activity, negative = inhibition": "-8.92% [at 12.8 µM]"}
{"smiles": "COc1cc2nc(N(C)CCCNC(=O)[C@@H]3CCCO3)nc(N)c2cc1OC", "activity, negative = inhibition": "4.88% [at 12.8 µM]"}
{"test_system": "AS120", "assay": "qHTS profiling for inhibitors of Plasmodium falciparum proliferation (AID 504749); further: nearly all actives have a fitted effect of over 60% in size;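 on activity, negative = inhibition: 0% = DMSO vehicle and full inhibition = artemisinin control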", "conditions": "P. falciparum in erythrocytes, SYBR Green DNA, 72 h; series mostly up to 28.7 µM; activity, negative = inhibition: at the top concentration", "how_it_was_run": "as §1"}
{"smiles": "CC(=O)N1CCN(c2ccc(OC[C@@H]3CO[C@@](Cn4ccnc4)(c4ccc(Cl)cc4Cl)O3)cc2)CC1", "activity, negative = inhibition": "-18.5%"}
{"smiles": "OC[C@H](S)CS", "activity, negative = inhibition": "6.46%"}
{"smiles": "N[C@H](COP(=O)(O)O)C(=O)O", "activity, negative = inhibition": "9.67%"}
{"smiles": "C[N+]1(C)[C@@H]2CC(OC(=O)[C@@H](CO)c3ccccc3)C[C@@H]1[C@H]1O[C@H]12", "note": "(some centres undefined)", "activity, negative = inhibition": "-0.306%"}
{"smiles": "C(=C/c1ccccc1)/CN1CCN(C(c2ccccc2)c2ccccc2)CC1", "activity, negative = inhibition": "-10.3% [at 12.8 µM]"}
{"smiles": "COc1cc2nc(N(C)CCCNC(=O)[C@@H]3CCCO3)nc(N)c2cc1OC", "activity, negative = inhibition": "3.52% [at 12.8 µM]"}
{"test_system": "ATS189", "assay": "qHTS profiling for inhibitors of Plasmodium falciparum proliferation (AID 504749); further: nearly all actives have a fitted effect of over 60% in size;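 on activity, negative = inhibition: 0% = DMSO vehicle and full inhibition = artemisinin control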", "conditions": "P. falciparum in erythrocytes, SYBR Green DNA, 72 h; series mostly up to 28.7 µM; activity, negative = inhibition: at the top concentration", "how_it_was_run": "as §1"}
{"smiles": "CC(=O)N1CCN(c2ccc(OC[C@@H]3CO[C@@](Cn4ccnc4)(c4ccc(Cl)cc4Cl)O3)cc2)CC1", "activity, negative = inhibition": "2.39%"}
{"smiles": "OC[C@H](S)CS", "activity, negative = inhibition": "1.15%"}
{"smiles": "N[C@H](COP(=O)(O)O)C(=O)O", "activity, negative = inhibition": "23.6%"}
{"smiles": "C[N+]1(C)[C@@H]2CC(OC(=O)[C@@H](CO)c3ccccc3)C[C@@H]1[C@H]1O[C@H]12", "note": "(some centres undefined)", "activity, negative = inhibition": "5.56%"}
{"smiles": "C(=C/c1ccccc1)/CN1CCN(C(c2ccccc2)c2ccccc2)CC1", "activity, negative = inhibition": "1.59% [at 12.8 µM]"}
{"smiles": "COc1cc2nc(N(C)CCCNC(=O)[C@@H]3CCCO3)nc(N)c2cc1OC", "activity, negative = inhibition": "-4.5% [at 12.8 µM]"}
{"test_system": "ATS95", "assay": "qHTS profiling for inhibitors of Plasmodium falciparum proliferation (AID 504749); further: nearly all actives have a fitted effect of over 60% in size;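 on activity, negative = inhibition: 0% = DMSO vehicle and full inhibition = artemisinin control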", "conditions": "P. falciparum in erythrocytes, SYBR Green DNA, 72 h; series mostly up to 28.7 µM; activity, negative = inhibition: at the top concentration", "how_it_was_run": "as §1"}
{"smiles": "CC(=O)N1CCN(c2ccc(OC[C@@H]3CO[C@@](Cn4ccnc4)(c4ccc(Cl)cc4Cl)O3)cc2)CC1", "activity, negative = inhibition": "-20%"}
{"smiles": "OC[C@H](S)CS", "Potency": "12.6 µM (active)"}
{"smiles": "N[C@H](COP(=O)(O)O)C(=O)O", "activity, negative = inhibition": "8.08%"}
{"smiles": "C(=C/c1ccccc1)/CN1CCN(C(c2ccccc2)c2ccccc2)CC1", "activity, negative = inhibition": "-4.42% [at 12.8 µM]"}
{"smiles": "COc1cc2nc(N(C)CCCNC(=O)[C@@H]3CCCO3)nc(N)c2cc1OC", "activity, negative = inhibition": "-25.2% [at 12.8 µM]"}
{"test_system": "C2A", "assay": "qHTS profiling for inhibitors of Plasmodium falciparum proliferation (AID 504749); further: nearly all actives have a fitted effect of over 60% in size", "conditions": "P. falciparum in erythrocytes, SYBR Green DNA, 72 h; series mostly up to 28.7 µM; activity, negative = inhibition: at the top concentration", "how_it_was_run": "as §1"}
{"smiles": "CC(=O)N1CCN(c2ccc(OC[C@@H]3CO[C@@](Cn4ccnc4)(c4ccc(Cl)cc4Cl)O3)cc2)CC1", "activity, negative = inhibition": "-14.4%"}
{"smiles": "OC[C@H](S)CS", "activity, negative = inhibition": "-2.92%"}
{"smiles": "N[C@H](COP(=O)(O)O)C(=O)O", "activity, negative = inhibition": "7.19%"}
{"smiles": "C[N+]1(C)[C@@H]2CC(OC(=O)[C@@H](CO)c3ccccc3)C[C@@H]1[C@H]1O[C@H]12", "note": "(some centres undefined)", "activity, negative = inhibition": "3.05%"}
{"smiles": "C(=C/c1ccccc1)/CN1CCN(C(c2ccccc2)c2ccccc2)CC1", "activity, negative = inhibition": "-1.06% [at 12.8 µM]"}
{"smiles": "COc1cc2nc(N(C)CCCNC(=O)[C@@H]3CCCO3)nc(N)c2cc1OC", "activity, negative = inhibition": "-7.55% [at 12.8 µM]"}
